According to PubChem BioAssay (NCATS):
Inconclusive results are not listed. Calls of active or inactive are those of the source. Calls follow the shape of the dose curve; as a rule, active = well fitted curve in the direction sought with a large enough effect; inconclusive = small, poorly fitted or top-dose-only effect, or another doubt; inactive = no such curve, though single readings can be large; an effect the other way counts as inactive or inconclusive.

Legend:
[1] = tested on: MCC-13; assay: qHTS assay to identify novel small-molecules to repurpose for Merkel cell carcinoma treatment (AID 1296009); details: MCC and control cell lines, CellTiter-Glo viability, 72 h; series mostly up to 46 µM; also: nearly all actives have a fitted effect of over 60% in size
How it was run: (§1)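 Dose-response viability screen; 72 hr exposure at 37 degree celsius; CellTiter-Glo added, 10 min room temperature, luminescence read; RLUs scaled between no-cell and DMSO wells.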

[2] = tested on: MCC-26; assay: as above; details: MCC and control cell lines, CellTiter-Glo viability, 72 h; series mostly up to 46 µM
How it was run: as §1

[3] = tested on: MKL-1; assay: as above; details: MCC and control cell lines, CellTiter-Glo viability, 72 h; series mostly up to 46 µM
How it was run: as §1

[4] = tested on: MKL-2; assay: as above; details: MCC and control cell lines, CellTiter-Glo viability, 72 h; series mostly up to 46 µM
How it was run: as §1

[5] = tested on: NIH3T3; assay: as above; details: MCC and control cell lines, CellTiter-Glo viability, 72 h; at 44.8 µM (top of the series) unless noted
How it was run: as §1

[6] = tested on: UISO; assay: as above; details: MCC and control cell lines, CellTiter-Glo viability, 72 h; series mostly up to 46 µM
How it was run: as §1

[7] = tested on: WaGa; assay: as above; details: MCC and control cell lines, CellTiter-Glo viability, 72 h; series mostly up to 46 µM
How it was run: as §1

[8] = tested on: C33A; assay: Primary qHTS to identify gynecologic anti-cancer compounds using libraries of approved drugs and bioactive compounds (AID 1345084); details: Gynecologic cancer cell panel viability, ATPlite luminescence, 48 h; series mostly up to 57.5 µM; also: nearly all actives have a fitted effect of over 55% in size
How it was run: (§2)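 Cell viability after 48 h drug treatment, ATPlite luminescence readout; five doses.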

[9] = tested on: CAOV3; assay: as above; details: Gynecologic cancer cell panel viability, ATPlite luminescence, 48 h; series mostly up to 57.5 µM
How it was run: as §2

[10] = tested on: CASKI; assay: as above; details: Gynecologic cancer cell panel viability, ATPlite luminescence, 48 h; series mostly up to 57.5 µM
How it was run: as §2

[11] = tested on: Es-2; assay: as above; details: Gynecologic cancer cell panel viability, ATPlite luminescence, 48 h; series mostly up to 57.5 µM
How it was run: as §2

[12] = tested on: HeLa; assay: as above; details: Gynecologic cancer cell panel viability, ATPlite luminescence, 48 h; series mostly up to 57.5 µM
How it was run: as §2

[13] = tested on: Hek293T; assay: as above; details: Gynecologic cancer cell panel viability, ATPlite luminescence, 48 h, control line for the selectivity index; series mostly up to 57.5 µM
How it was run: as §2

[14] = tested on: JEG-3; assay: as above; details: Gynecologic cancer cell panel viability, ATPlite luminescence, 48 h; series mostly up to 57.5 µM
How it was run: as §2

[15] = tested on: OV90; assay: as above; details: Gynecologic cancer cell panel viability, ATPlite luminescence, 48 h; series mostly up to 57.5 µM
How it was run: as §2

[16] = tested on: PA-1; assay: as above; details: Gynecologic cancer cell panel viability, ATPlite luminescence, 48 h; series mostly up to 57.5 µM
How it was run: as §2

[17] = tested on: SKOV3; assay: as above; details: Gynecologic cancer cell panel viability, ATPlite luminescence, 48 h; series mostly up to 57.5 µM
How it was run: as §2

[18] = tested on: Tov-21-G; assay: as above; details: Gynecologic cancer cell panel viability, ATPlite luminescence, 48 h; series mostly up to 57.5 µM
How it was run: as §2

[19] = tested on: Tov112D; assay: as above; details: Gynecologic cancer cell panel viability, ATPlite luminescence, 48 h; series mostly up to 57.5 µM
How it was run: as §2

Measured: Potency

c1ccc2[nH]ccc2c1
inactive: all assays above

Cc1c(NC(C)C)c(=O)n(-c2ccccc2)n1C
not listed: [17]
inactive: all other assays above

Cc1ccsc1/C=C/C1=NCCCN1C
not listed: [17]
inactive: all other assays above

OC(CCN1CCCC1)(c1ccccc1)C1CCCCC1 (stereo unspecified)
not listed: [15]
inactive: all other assays above

NC(N)=NS(=O)(=O)c1ccc(N)cc1
inactive: all assays above

CN1CCCN=C1COC(=O)C(O)(c1ccccc1)C1CCCCC1 (stereo unspecified)
inactive: all assays above

NS(=O)(=O)c1cc(C2(O)NC(=O)c3ccccc32)ccc1Cl (stereo unspecified)
inactive: all assays above

O=C(c1ccccc1)C(O)c1ccccc1 (stereo unspecified)
inactive: all assays above

O=C(O)[C@@H]1[C@H]2C[C@H]3c4[nH]c5ccccc5c4CCN3C[C@@H]2CC[C@@H]1O
not listed: [15]
inactive: all other assays above

CC(C)c1cc2c(cc1S(=O)(=O)O)[C@@]1(C)CCC[C@@](C)(C(=O)O)[C@@H]1CC2
not listed: [9]
inactive: all other assays above

COc1ccc(C(=O)N2CCN(CC(=O)N3CCOCC3)CC2)cc1
inactive: all assays above

O=C(O)Cn1c(C(=O)Nc2nc(-c3ccccc3Cl)cs2)cc2ccccc21
not listed: [9] | [17]
inactive: all other assays above

CCCC(O)C(CC)CO (stereo unspecified)
not listed: [16]
inactive: all other assays above

CCN[C@H]1CN(CCCOC)S(=O)(=O)c2sc(S(N)(=O)=O)cc21
not listed: [16]
inactive: all other assays above

Cc1c(C)c2c(c(C)c1OC(=O)c1cccnc1)CC[C@@](C)(CCC[C@H](C)CCC[C@H](C)CCCC(C)C)O2
inactive: all assays above
